PubChem BioAssay AID1303 (The Scripps Research Institute Molecular Screening Center, 2008)
The list shows a part of the results. A number with no mark means an inactive call. The source made the active and inactive calls.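 The calls were made as follows: active = inhibition above the mean of solvent-only control wells plus 3 SD of those wells (cut at about 15% in these data); inactive = the rest.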

experiment: NF-kB reporter inhibitors, TNF-alpha stimulated, counter-screen for STAT1 inhibitor project, cell-based, HEK293T, luciferase luminescence (AID 1303); details: TNF-alpha induced, at 5.7 µM, hits give high values;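 also: 0% = DMSO with TNF-alpha and 100% = MG-132 control with TNF-alpha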

With COc1ccc(C2CC(c3cccs3)=NN2c2nc(C)c(C(C)=O)s2)cc1OC (stereo not given) as the molecule, how does the inhibition read?
Its inhibition is 1.4%.

Which inhibition does the source give for COc1ccc(C(=O)Nc2ccccc2C(=O)N/N=C/c2ccccc2OC)cc1 here?
Its inhibition is 10.2%.

Which inhibition does the source give for CCOC(=O)N1CCN(C(=O)CSc2nnc(-c3c[nH]c4ccccc34)n2CCOC)CC1 here?
Its inhibition is 3.03%.

With COC(=O)C1=CN(Cc2ccc(OC)c(OC)c2)C=C(C(=O)OC)C1c1cccs1 as the molecule, how does the inhibition read?
The inhibition was -1.6%.

For Cc1ccc(C2=Nc3c(ccc4ccccc34)C(c3ccncc3)=NN2)cc1, which inhibition is on record?
The inhibition was 4.77%.

For CCOC(=O)C(=CNc1cccc(C)n1)C(=O)OCC, which inhibition is on record?
The inhibition was -2.27%.

With C[C@@H]1C[C@@H]2O[C@H]2/C=C\C=C\C(=O)Cc2c(Cl)c(O)cc(O)c2C(=O)O1 as the molecule, how does the inhibition read?
The inhibition was 54.9% (active).

With NS(=O)(=O)c1cccc(NC(=O)CSc2nc3ccccc3n2-c2ccccc2)c1 as the molecule, how does the inhibition read?
The inhibition was 1.57%.

For CCOC(=O)N1CCN(C(=O)C2CCN(c3ncnc4c3sc3cccc(F)c34)CC2)CC1, which inhibition is on record?
The inhibition was 20.1% (active).

For O=C(CCl)N(Cc1cccc([N+](=O)[O-])c1)c1cccc(Cl)c1, which inhibition is on record?
The inhibition was 37.9% (active).
